Inconclusive results are not listed. Where a call stands in place of a potency, no number is given. Values without a mark were called inactive. Activity calls are given as the source filed them. Unless noted, calls come from the whole dose curve; as a rule, active = well fitted cell-killing curve with a large enough effect in the repeat runs; inconclusive = weak or mixed curves; inactive = no such curve, though single readings can be large or run the other way.
Tested on: not listed separately
Assay: qHTS assay to identify small molecule agonists of the peroxisome proliferator-activated receptor delta (PPARd) signaling pathway - cell viability counter screen (AID 743211); note: nearly all actives have a fitted effect of over 55% in size
Conditions: PPARd-bla HEK293H viability, CellTiter-Glo luminescence, 17 h; series mostly up to 62.6 µM
Procedure, shortened: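 Following 5 h plating at 37 C and 5% CO2, PPARd UAS-bla HEK293H cells took up test compounds for 17 h. Viability was quantified by luminescence 30 min after CellTiter-Glo addition at room temperature.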

Which Potency does the source give for CCCCOC(=O)CCS here?
Its Potency is “inactive”.

For CC(C)CCCCCCOC(=O)CCCCC(=O)OCCCCCCC(C)C, which Potency is on record?
Its Potency is “inactive”.

For COC(OC)(C(=O)c1ccccc1)c1ccccc1, which Potency is on record?
The Potency was “inactive”.

Which Potency does the source give for CN1Cc2cc(C(=O)N3CCC(C4CCNCC4)CC3)ccc2N[C@@H](CC(=O)O)C1=O here?
The Potency was “inactive”.

With C1COCO1 as the compound, how does the Potency read?
The Potency was “inactive”.

With CC(=O)Nc1ccccc1C as the compound, how does the Potency read?
Its Potency is “inactive”.

With C=CCNc1nc(NCC=C)nc(N2CCN(C(c3ccc(F)cc3)c3ccc(F)cc3)CC2)n1 as the compound, how does the Potency read?
The Potency was “inactive”.

Which Potency does the source give for Cc1nc2ccccn2c(=O)c1CCN1CCC(C(=O)c2ccc(F)cc2)CC1 here?
The Potency was “inactive”.

For CCOC(=O)OCC, which Potency is on record?
The Potency was “inactive”.

For Cc1ccc(/C=N/n2c(-c3ccccc3)csc2=S)cc1, which Potency is on record?
The Potency was “inactive”.

Which Potency does the source give for COCC(O)CO (stereo unspecified) here?
The Potency was “inactive”.

With COc1cc2[nH]c(=O)[nH]c(=O)c2cc1OC as the compound, how does the Potency read?
Its Potency is “inactive”.

With CCC(C)(C)C1CCC(O)CC1 (stereo unspecified) as the compound, how does the Potency read?
The Potency was “inactive”.

With CCCC(=O)O[C@]1(C(=O)COC(=O)CC)CC[C@H]2[C@@H]3CCC4=CC(=O)CC[C@]4(C)[C@H]3[C@@H](O)C[C@@]21C as the compound, how does the Potency read?
The Potency was “inactive”.

Which Potency does the source give for C=CC(=C)CCCC(C)(C)OC(C)=O here?
The Potency was “inactive”.

For CC(CCc1ccc2c(c1)OCO2)NN (stereo unspecified), which Potency is on record?
The Potency was “inactive”.

Biological target: Peroxisome proliferator-activated receptor delta (Homo sapiens) (UniProt Q03181)
Assay: qHTS assay to identify small molecule agonists of the peroxisome proliferator-activated receptor delta (PPARd) signaling pathway (AID 743212; calls by dose curve;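 note: HEK293H cells with PPARd UAS beta-lactamase reporter GeneBLAzer system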)
Conditions: HEK293H PPARd-UAS-bla, beta-lactamase FRET ratio, 17 h; series mostly up to 62.6 µM
Procedure, shortened: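 GeneBLAzer UAS-bla HEK293H cells carrying a PPARδ construct were exposed to compounds at 37 °C. Beta-lactamase activity was read by FRET fluorescence after 2 h at room temperature with LiveBLAzer B/G substrate.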

Peroxisome proliferator-activated receptor delta (Homo sapiens), sequence (Q03181 whole entry, looked up): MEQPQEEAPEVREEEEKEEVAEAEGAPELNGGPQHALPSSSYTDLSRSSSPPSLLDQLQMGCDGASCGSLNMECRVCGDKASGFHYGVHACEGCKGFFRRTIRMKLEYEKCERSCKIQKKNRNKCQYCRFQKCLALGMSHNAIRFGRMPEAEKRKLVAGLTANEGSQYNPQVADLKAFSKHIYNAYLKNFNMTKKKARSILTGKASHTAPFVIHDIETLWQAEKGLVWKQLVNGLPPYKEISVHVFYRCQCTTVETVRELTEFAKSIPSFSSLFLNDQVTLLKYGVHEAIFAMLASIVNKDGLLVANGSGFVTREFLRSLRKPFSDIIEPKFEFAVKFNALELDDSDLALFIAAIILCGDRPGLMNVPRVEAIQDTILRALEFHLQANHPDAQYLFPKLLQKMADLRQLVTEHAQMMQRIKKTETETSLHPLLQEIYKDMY

With CC1CC(O)CC(C)(C)C1 (stereo unspecified) as the compound, how does the Potency read?
The Potency was “inactive”.

For Cc1ccnc2ccccc12, which Potency is on record?
Its Potency is “inactive”.

With Cc1nc2ccccc2s1 as the compound, how does the Potency read?
The Potency was “inactive”.

For Nc1nccs1, which Potency is on record?
Its Potency is “inactive”.

Which activation does the source give for CC1CN(c2cc3c(cc2F)c(=O)c(C(=O)O)cn3-c2ccc(F)cc2F)CCN1 (stereo unspecified) here?
Its activation is 3.73% [at 5.95 µM].

With CCCOC(=O)c1ccc(N)cc1 as the compound, how does the Potency read?
The Potency was “inactive”.

For O=Cc1c(Cl)cccc1Cl, which Potency is on record?
Its Potency is “inactive”.

Which Potency does the source give for CCCOCCOCCO here?
The Potency was “inactive”.

With C/C(=N/NC(=O)c1ccncc1)C(=O)O as the compound, how does the Potency read?
The Potency was “inactive”.

For OCCSc1ccccc1, which Potency is on record?
The Potency was “inactive”.

With CCOC(=O)c1ccccc1OC as the compound, how does the Potency read?
Its Potency is “inactive”.

Which Potency does the source give for ON(Cc1ccccc1)Cc1ccccc1 here?
The Potency was “inactive”.

With Nc1ccc(Cl)cc1[N+](=O)[O-] as the compound, how does the Potency read?
Its Potency is “inactive”.

With CCC1(C)CC(=O)NC1=O (stereo unspecified) as the compound, how does the Potency read?
The Potency was “inactive”.

With C=CC(C)(O)CCCC(C)CCCC(C)CCCC(C)C (stereo unspecified) as the compound, how does the Potency read?
Its Potency is “inactive”.

Which Potency does the source give for CCC(C)=O here?
Its Potency is “inactive”.

Which Potency does the source give for NC(=O)N(O)[C@@H]1C=C[C@H](Oc2cccc(Oc3ccc(F)cc3)c2)C1 here?
Its Potency is “inactive”.

With CC1=NN(c2ccc(C(=O)O)cc2)C(=O)C1 as the compound, how does the Potency read?
Its Potency is “inactive”.

Which Potency does the source give for CC(COc1ccc(C(C)(C)C)cc1)OS(=O)OCCCl (stereo unspecified) here?
The Potency was “inactive”.

With O=C(O)Cc1ccc(-c2ccccc2)cc1 as the compound, how does the Potency read?
The Potency was “inactive”.

Which Potency does the source give for Cc1ccc(S)cc1 here?
Its Potency is “inactive”.

For CC(=O)OCC(=O)[C@@]12OC(C)(C)O[C@@H]1C[C@H]1[C@@H]3C[C@H](F)C4=CC(=O)C=C[C@]4(C)[C@@]3(F)[C@@H](O)C[C@@]12C, which Potency is on record?
Its Potency is “inactive”.

For CCC(C(=O)OCCN(CC)CC)c1ccccc1 (stereo unspecified), which Potency is on record?
Its Potency is “inactive”.

For C[C@@H]1C[C@H]2[C@@H]3CCC4=CC(=O)C=C[C@]4(C)[C@@]3(F)[C@@H](O)C[C@]2(C)[C@H]1C(=O)CO, which Potency is on record?
The Potency was “inactive”.

For CCCCOC(=O)CCS, which Potency is on record?
The Potency was “inactive”.

Which Potency does the source give for CC(C)CCCCCCOC(=O)CCCCC(=O)OCCCCCCC(C)C here?
The Potency was “inactive”.

For COC(OC)(C(=O)c1ccccc1)c1ccccc1, which Potency is on record?
The Potency was “inactive”.

With CN1Cc2cc(C(=O)N3CCC(C4CCNCC4)CC3)ccc2N[C@@H](CC(=O)O)C1=O as the compound, how does the Potency read?
The Potency was “inactive”.

For C1COCO1, which Potency is on record?
Its Potency is “inactive”.

For CC(=O)Nc1ccccc1C, which Potency is on record?
The Potency was “inactive”.

With C=CCNc1nc(NCC=C)nc(N2CCN(C(c3ccc(F)cc3)c3ccc(F)cc3)CC2)n1 as the compound, how does the Potency read?
Its Potency is “inactive”.

Which Potency does the source give for Cc1nc2ccccn2c(=O)c1CCN1CCC(C(=O)c2ccc(F)cc2)CC1 here?
The Potency was “inactive”.

With CCOC(=O)OCC as the compound, how does the Potency read?
The Potency was “inactive”.

With Cc1ccc(/C=N/n2c(-c3ccccc3)csc2=S)cc1 as the compound, how does the Potency read?
The Potency was “inactive”.

With COCC(O)CO (stereo unspecified) as the compound, how does the Potency read?
Its Potency is “inactive”.

For COc1cc2[nH]c(=O)[nH]c(=O)c2cc1OC, which Potency is on record?
The Potency was “inactive”.

With CCC(C)(C)C1CCC(O)CC1 (stereo unspecified) as the compound, how does the Potency read?
The Potency was “inactive”.

Which Potency does the source give for CCCC(=O)O[C@]1(C(=O)COC(=O)CC)CC[C@H]2[C@@H]3CCC4=CC(=O)CC[C@]4(C)[C@H]3[C@@H](O)C[C@@]21C here?
Its Potency is “inactive”.

Which Potency does the source give for C=CC(=C)CCCC(C)(C)OC(C)=O here?
The Potency was “inactive”.

With CC(CCc1ccc2c(c1)OCO2)NN (stereo unspecified) as the compound, how does the Potency read?
Its Potency is “inactive”.

Tested on: not listed separately
Assay: qHTS assay to identify small molecule antagonists of the peroxisome proliferator-activated receptor delta (PPARd) signaling pathway - cell viability counter screen (AID 743213); note: nearly all actives have a fitted effect of over 50% in size
Conditions: PPARd-bla HEK293H viability, CellTiter-Glo luminescence, 17 h; series mostly up to 62 µM
Procedure, shortened: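 CellTiter-Glo was added to PPARd-bla HEK293H wells following 17 h compound treatment in the presence of 300 nM L165041. Luminescence was recorded after 30 min at room temperature.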

With CC1CC(O)CC(C)(C)C1 (stereo unspecified) as the compound, how does the Potency read?
The Potency was “inactive”.

With Cc1ccnc2ccccc12 as the compound, how does the Potency read?
The Potency was “inactive”.

Which Potency does the source give for Cc1nc2ccccc2s1 here?
The Potency was “inactive”.

Which Potency does the source give for Nc1nccs1 here?
The Potency was “inactive”.

For CC1CN(c2cc3c(cc2F)c(=O)c(C(=O)O)cn3-c2ccc(F)cc2F)CCN1 (stereo unspecified), which viability change, negative = cytotoxic is on record?
Its viability change, negative = cytotoxic is 12.1% [at 6.26 µM].

Which Potency does the source give for CCCOC(=O)c1ccc(N)cc1 here?
The Potency was “inactive”.

For O=Cc1c(Cl)cccc1Cl, which Potency is on record?
The Potency was “inactive”.

Which Potency does the source give for CCCOCCOCCO here?
Its Potency is “inactive”.

For C/C(=N/NC(=O)c1ccncc1)C(=O)O, which Potency is on record?
The Potency was “inactive”.

Which Potency does the source give for OCCSc1ccccc1 here?
Its Potency is “inactive”.

For CCOC(=O)c1ccccc1OC, which Potency is on record?
Its Potency is “inactive”.

For ON(Cc1ccccc1)Cc1ccccc1, which Potency is on record?
Its Potency is “inactive”.

With Nc1ccc(Cl)cc1[N+](=O)[O-] as the compound, how does the Potency read?
Its Potency is “inactive”.

For CCC1(C)CC(=O)NC1=O (stereo unspecified), which Potency is on record?
Its Potency is “inactive”.

Which Potency does the source give for C=CC(C)(O)CCCC(C)CCCC(C)CCCC(C)C (stereo unspecified) here?
The Potency was “inactive”.

For CCC(C)=O, which Potency is on record?
The Potency was “inactive”.

For NC(=O)N(O)[C@@H]1C=C[C@H](Oc2cccc(Oc3ccc(F)cc3)c2)C1, which Potency is on record?
The Potency was “inactive”.

With CC1=NN(c2ccc(C(=O)O)cc2)C(=O)C1 as the compound, how does the Potency read?
Its Potency is “inactive”.

Which Potency does the source give for CC(COc1ccc(C(C)(C)C)cc1)OS(=O)OCCCl (stereo unspecified) here?
Its Potency is “inactive”.

Which Potency does the source give for O=C(O)Cc1ccc(-c2ccccc2)cc1 here?
The Potency was “inactive”.

For Cc1ccc(S)cc1, which Potency is on record?
The Potency was “inactive”.

With CC(=O)OCC(=O)[C@@]12OC(C)(C)O[C@@H]1C[C@H]1[C@@H]3C[C@H](F)C4=CC(=O)C=C[C@]4(C)[C@@]3(F)[C@@H](O)C[C@@]12C as the compound, how does the Potency read?
The Potency was “inactive”.

With CCC(C(=O)OCCN(CC)CC)c1ccccc1 (stereo unspecified) as the compound, how does the Potency read?
The Potency was “inactive”.

With C[C@@H]1C[C@H]2[C@@H]3CCC4=CC(=O)C=C[C@]4(C)[C@@]3(F)[C@@H](O)C[C@]2(C)[C@H]1C(=O)CO as the compound, how does the Potency read?
The Potency was “inactive”.

For CCCCOC(=O)CCS, which Potency is on record?
The Potency was “inactive”.

For CC(C)CCCCCCOC(=O)CCCCC(=O)OCCCCCCC(C)C, which Potency is on record?
Its Potency is “inactive”.

Which Potency does the source give for COC(OC)(C(=O)c1ccccc1)c1ccccc1 here?
The Potency was “inactive”.

For CN1Cc2cc(C(=O)N3CCC(C4CCNCC4)CC3)ccc2N[C@@H](CC(=O)O)C1=O, which Potency is on record?
Its Potency is “inactive”.

For C1COCO1, which Potency is on record?
Its Potency is “inactive”.

Which Potency does the source give for CC(=O)Nc1ccccc1C here?
Its Potency is “inactive”.

For C=CCNc1nc(NCC=C)nc(N2CCN(C(c3ccc(F)cc3)c3ccc(F)cc3)CC2)n1, which Potency is on record?
The Potency was “inactive”.

With Cc1nc2ccccn2c(=O)c1CCN1CCC(C(=O)c2ccc(F)cc2)CC1 as the compound, how does the Potency read?
Its Potency is “inactive”.

Which Potency does the source give for CCOC(=O)OCC here?
The Potency was “inactive”.

Which Potency does the source give for Cc1ccc(/C=N/n2c(-c3ccccc3)csc2=S)cc1 here?
The Potency was “inactive”.

Which Potency does the source give for COCC(O)CO (stereo unspecified) here?
The Potency was “inactive”.

With COc1cc2[nH]c(=O)[nH]c(=O)c2cc1OC as the compound, how does the Potency read?
The Potency was “inactive”.

With CCC(C)(C)C1CCC(O)CC1 (stereo unspecified) as the compound, how does the Potency read?
Its Potency is “inactive”.

Which Potency does the source give for CCCC(=O)O[C@]1(C(=O)COC(=O)CC)CC[C@H]2[C@@H]3CCC4=CC(=O)CC[C@]4(C)[C@H]3[C@@H](O)C[C@@]21C here?
The Potency was “inactive”.

Which Potency does the source give for C=CC(=C)CCCC(C)(C)OC(C)=O here?
The Potency was “inactive”.

Which Potency does the source give for CC(CCc1ccc2c(c1)OCO2)NN (stereo unspecified) here?
The Potency was “inactive”.
